HEK293 tox: qHTS of GLP-1 Receptor Inverse Agonists: Cytotox Screen | HEK293 cAMP-luciferase reporter cells, luminescence, 24 h | Potency, µM (titrated, usually from 38.3 µM), usual class: inhibitors | 410,000 compounds, 0.13% hits | AID 624418, 2012;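 further: loss of luciferase light is scored as toxicity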
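Seeding density was 200 cells/uL; after overnight-length (12 h) culture, 23 nL compounds went on for 24 h at 37 °C. Readout used a luciferase detection reagent, luminescence taken after 12 min at room temperature.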
GLP-1R inv ag: qHTS of GLP-1 Receptor Inverse Agonists (Inhibition Mode); 410,000 compounds, 1.6% hits; Potency, µM (series often up to 38.3 µM), most hits filed as inhibitors; AID 624417, 2012; Glucagon-like peptide 1 receptor (Homo sapiens), P43220; HEK293 GLP-1R CRE-luciferase, luminescence, 24 h; GLP-1R form is constitutively active; further: nearly all actives have a fitted effect of over 55% in size
Target sequence (P43220 whole entry, looked up): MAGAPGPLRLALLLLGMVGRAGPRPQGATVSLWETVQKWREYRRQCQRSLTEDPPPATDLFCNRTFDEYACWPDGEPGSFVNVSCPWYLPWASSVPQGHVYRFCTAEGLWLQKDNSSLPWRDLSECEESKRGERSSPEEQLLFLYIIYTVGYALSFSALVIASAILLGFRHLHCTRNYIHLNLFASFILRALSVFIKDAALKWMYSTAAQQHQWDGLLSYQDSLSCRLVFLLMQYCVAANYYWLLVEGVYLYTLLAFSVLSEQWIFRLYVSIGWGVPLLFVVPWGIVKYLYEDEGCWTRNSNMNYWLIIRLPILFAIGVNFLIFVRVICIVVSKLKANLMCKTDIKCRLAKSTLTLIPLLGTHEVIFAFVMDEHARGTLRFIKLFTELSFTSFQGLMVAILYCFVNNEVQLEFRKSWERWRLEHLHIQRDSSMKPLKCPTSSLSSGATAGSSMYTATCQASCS
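HEK293 cells stably co-expressing a cAMP-responsive luciferase reporter and constitutively active GLP-1R were seeded, incubated 12 h, then exposed to compounds for 24 h at 37 C. Luminescence was read 12 min after detection reagent; inverse agonists lower signal.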
GLP1R ag: qHTS of GLP-1 Receptor Agonists; Glucagon-like peptide 1 receptor (Homo sapiens), P43220; HEK293 GLP-1R CRE-luciferase, luminescence, 4-6 h; cells express a hypersensitive GLP-1R form; 380,000 compounds, 0.007% hits; Potency, µM (highest dose often 45.6 µM), hits mostly activators
Of the large screens only hits and unclear results are named; the others gave an inactive call. Hits are enriched below; roughly 1.7% of the tested compounds scored in any of these assays. The call rests on the fitted dose curve; in most records, active means well fitted curve in the direction sought with a large enough effect; inconclusive means small, poorly fitted or top-dose-only effect, or another doubt; inactive means no such curve, though single readings can be large; an effect the other way counts as inactive or inconclusive.

C[C@H](N)C(=O)c1ccccc1	none (no result: HEK293 tox, GLP-1R inv ag)
On1ccccc1=S	GLP-1R inv ag 7.9µM
O=c1c2ccccc2nc(/C=C/c2ccc(O)cc2)n1-c1cccc(O)c1	none
O=C(NN=Cc1ccc(N(CCCl)CCCl)cc1)C(=O)c1c[nH]c2ccccc12	GLP-1R inv ag 5.6µM
Cc1cc2nc(Sc3c([N+](=O)[O-])nc(C)n3Cc3ccccc3)[nH]c2cc1C	HEK293 tox inconclusive, GLP-1R inv ag inconclusive
COc1cccc(CC(=O)N2CCN(Cc3cccc(Cl)c3)CC2)c1	GLP-1R inv ag inconclusive
CCOc1cc(C2NCc3ccccc3-n3cccc32)ccc1OC (stereo not given)	GLP-1R inv ag 10µM
CC(=O)OC1(C)CC(C)C(=O)C(C(O)CC2CC(=O)NC(=O)C2)C1 (stereo not given)	none
C=C1C(=O)C23C(O)C1CCC2C12CCCC(C)(COC(C)=O)C1C(O)C3(O)OC2 (stereo not given)	HEK293 tox 2.5µM, GLP-1R inv ag inconclusive
CCCCC[C@@H](/C=C/C1C(=O)C=C[C@H]1C/C=C\CCCC(=O)OC)OC(C)=O (stereo not given in full)	HEK293 tox inconclusive, GLP-1R inv ag inconclusive
CC1(C)CC/C(=C\c2ccc(Cl)cc2)C1(O)Cn1cncn1 (stereo not given)	none (no result: HEK293 tox, GLP-1R inv ag)
c1ccc2c(c1)CSc1ccccc1C2C1=NCCN1 (stereo not given)	GLP-1R inv ag inconclusive
Cc1ccc(N2CCN(C(=O)c3cn(CC4CCCCC4)nn3)C(C)C2)cc1 (stereo not given)	GLP-1R inv ag inconclusive
CCCCOc1ccc(CCN)cc1Cl	none
Cc1cc(C)cc(NC(=O)CCCn2c3ccccc3c(=O)c3ccccc32)c1	GLP-1R inv ag 3.5µM (no result: GLP1R ag)
Cc1ccc(C(=O)NCCSC2CCCCC2)cc1S(=O)(=O)Nc1ccccc1	HEK293 tox inconclusive, GLP-1R inv ag 11µM
O=c1c2ccccc2nc(-c2ccccc2Cl)n1-c1cccc(O)c1	GLP-1R inv ag 0.89µM
Cc1ccc(-c2nc3ccccc3c(=O)n2-c2cccc(O)c2)cc1	GLP-1R inv ag 1.8µM
Cc1csc(NC(=O)C(Cl)c2ccccc2)n1 (stereo not given) (tested in a mixture with another compound)	none
COc1ccc(N/N=C(/C(N)=O)C2=NC(C)(C)Cc3ccccc32)cc1	HEK293 tox inconclusive
COc1cccc(Nc2nc(C(N)Cc3ccc(Cl)cc3)cs2)n1 (stereo not given)	HEK293 tox inconclusive, GLP-1R inv ag inconclusive
Cc1cccc(C(=O)N2CCC(=O)N(C(COCc3cccc(Cl)c3)Cc3ccccc3)CC2)c1 (stereo not given)	GLP-1R inv ag 8.9µM
O=C1C=C(c2c(O)ccc3ccccc23)c2ccccc2C1=O	HEK293 tox 10µM, GLP-1R inv ag inconclusive
COc1cc(/C=N/NC(=O)c2cnccn2)cc(OC)c1OC	none
COc1ccc(-n2c(O)c(/C=N/NS(=O)(=O)c3cccc([N+](=O)[O-])c3)c3ccccc3c2=O)cc1OC	none
Cc1nn(Cc2ccccc2)c(C)c1C(=O)NCc1ccccc1	none
COc1ccccc1/C=C/C=N/n1c(-c2ccc(Cl)cc2)n[nH]c1=S	none
CCCCCCn1c(COc2ccccc2F)nnc1SCC(=O)N1c2ccccc2NC(=O)C1(C)C	HEK293 tox inconclusive, GLP-1R inv ag inconclusive
COC(=O)C1=C(c2ccc(OC(F)(F)F)cc2)C[C@@H]2CC[C@H]1N2C(=O)NC1Cc2ccccc2C1	none
C[C@@H]1[C@H](O)[C@@H](C)C=CC=CCCC=CC=CC=CC=C[C@H](O[C@H]2O[C@@H](C)[C@H](O)[C@@H](N)[C@@H]2O)CC2O[C@](O)(C[C@@H](O)[C@H](O)CC[C@@H](O)C[C@@H](O)C[C@@H](O)CC(=O)O[C@H]1C)C[C@H](O)[C@H]2C(=O)O	none (no result: HEK293 tox, GLP-1R inv ag)
NS(=O)(=O)c1ccc(NC2=CC(=O)C(=O)c3ccccc32)cc1	HEK293 tox inconclusive
COc1ccccc1OCCCn1cc(C(=O)C2CC2)c2ccccc21	none
Brc1ccc2c(c1)C(OC1CN3CCC1CC3)c1ccccc1CS2 (stereo not given)	HEK293 tox 10µM, GLP-1R inv ag inconclusive
CCNC(=O)C1CCCN(Cc2cc(C(F)(F)F)ccc2Cl)CC1 (stereo not given)	GLP-1R inv ag inconclusive
O=C(CCN1CCN(CCO)CC1)N1c2ccccc2Sc2ccc(C(F)(F)F)cc21	none
Cc1ccc(NC(=O)C(CC(C)C)NS(=O)(=O)c2ccc3c(c2)oc(=O)n3C)c(C)c1 (stereo not given)	HEK293 tox inconclusive
Cc1c(CN2CCC(CO)(CCOc3ccccc3)CC2)[nH]c2c(Cl)cccc12	HEK293 tox inconclusive, GLP-1R inv ag 4.5µM
Cc1cccc(-n2c(-c3cccs3)nc3ccccc3c2=O)c1	GLP-1R inv ag inconclusive
Cc1nc(N2N=C3/C(=C/c4ccc(F)cc4)CCCC3C2c2ccc(F)cc2)sc1C(=O)N(C)C (stereo not given)	GLP-1R inv ag 10µM
CC(C)(C)c1csc(NC(=O)Nc2ccccc2)n1	GLP-1R inv ag 10µM
Cc1ccc(-n2cc(CNCCc3ncc(C)[nH]3)c(-c3ccc(F)cc3)n2)cc1	HEK293 tox inconclusive, GLP-1R inv ag inconclusive
CCOc1cc2c(cc1OCC)-n1cccc1C(c1ccc(OC)c(O)c1)NC2 (stereo not given)	GLP-1R inv ag inconclusive
Nc1cccc(Nc2nc(OC(C(F)(F)F)C(F)(F)F)nc(OC(C(F)(F)F)C(F)(F)F)n2)c1	HEK293 tox inconclusive, GLP-1R inv ag 4.5µM
Cc1nc2ccccc2c(=O)n1-c1cccc(O)c1	none
CCOC(=O)c1c(C)n(-c2ccc(C)cc2)c2c(C(C(C)=O)C(=O)O)c(Br)c(O)c(O)c12 (stereo not given)	HEK293 tox inconclusive
CCn1ccnc1CN1CCCC(C(=O)c2ccc(SC)cc2)C1 (stereo not given)	HEK293 tox 13µM, GLP-1R inv ag inconclusive
CCC(N)CCc1c[nH]c2ccccc12 (stereo not given)	none (no result: HEK293 tox, GLP-1R inv ag)
COC(=O)C1=C(c2ccc(OCc3ccccc3)cc2)C[C@@H]2CC[C@H]1N2C(=O)NC1CCN(Cc2ccccc2)CC1	HEK293 tox inconclusive, GLP-1R inv ag 7.9µM
CCN(CC)c1nc2ccccc2nc1C(=O)Nc1cccc(C(C)=O)c1	GLP-1R inv ag inconclusive (no result: GLP1R ag)
